Measured values from PubChem BioAssay AID652257 (The Scripps Research Institute Molecular Screening Center, 2013).
Among all 370,000 compounds or so, about 4,800 (1.3%) were called active. For the sample, actives were picked, then their nearest neighbours and some compounds at random. Values without a mark were called inactive.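 Rule for the calls: active = inhibition above about 21% made by adding two undisclosed values (limit read from the data); inactive = the rest.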

These molecules were tested against Protein arginine N-methyltransferase 1 (Homo sapiens) (UniProt Q99873) (assay: human PRMT1 activity-probe blockers – biochemical, fluorescence polarization, primary screen (AID 652257)). Conditions: recombinant PRMT1, activity-based probe fluorescence polarization; at 2.79 µM; stronger effect = higher value.
Protein arginine N-methyltransferase 1 (Homo sapiens), sequence (Q99873 whole entry, looked up): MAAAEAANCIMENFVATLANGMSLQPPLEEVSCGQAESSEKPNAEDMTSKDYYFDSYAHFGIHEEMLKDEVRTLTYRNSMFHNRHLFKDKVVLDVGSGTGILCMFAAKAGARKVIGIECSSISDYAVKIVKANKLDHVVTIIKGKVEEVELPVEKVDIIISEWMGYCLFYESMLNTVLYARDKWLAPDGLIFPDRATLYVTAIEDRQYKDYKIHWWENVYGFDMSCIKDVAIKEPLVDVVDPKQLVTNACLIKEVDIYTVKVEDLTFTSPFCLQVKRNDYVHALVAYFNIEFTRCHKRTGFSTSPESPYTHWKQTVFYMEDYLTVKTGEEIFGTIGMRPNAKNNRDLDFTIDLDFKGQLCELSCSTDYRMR

Going from COC(=O)C1CN(CC(C)C)CCS(=O)(=O)N1Cc1ccc(F)cc1 (centres undefined) to COc1cccc(N2CCN(CC(=O)N(C)Cc3ccc(F)cc3)CC2)c1, the inhibition falls from 1.47% to 0.17%.

Going from CN(CCc1ccccc1)C(=O)Cn1nc(-c2ccccc2)ccc1=O to CCOC(=O)C(C)n1nc(-c2ccccc2)c2ccccc2c1=O (centres undefined), the inhibition falls from -1.41% to -2.85%.

First: Cc1[nH]c2ccccc2c1C(=O)C(C)Sc1nnc(C2CC2)o1 (centres undefined)
Second: CC(NC(=O)c1cc(=O)[nH]c2ccccc12)c1ccc(F)cc1F (centres undefined)
The inhibition of the first is higher: 2.13% for the first, 0.78% for the second.

Compared with Nn1c(SCC(=O)N2c3ccccc3Sc3ccccc32)nnc1-c1n[nH]c2c1CCC2, COc1ccc(-n2c(SCC(=O)Nc3ccccc3-c3ccccc3)nnc2-c2cccnc2)cc1 is lower in inhibition: 5.44% for the first, -3.53% for the second.

First: C/C(CC(=O)N1CCN(C=O)CC1)=N\NC(=O)c1ccc(Br)cc1
Second: Cc1ccc(C(=O)C2CCN(CC(=O)NCCC(C)C)CC2)cc1
The inhibition of the first is lower: 2.11% for the first, 4.05% for the second.

Compared with O=C(NCCN1C(=O)S/C(=C\c2cccnc2)C1=O)c1ccc(S(=O)(=O)N2CCCC2)cc1, O=C(Nc1ccc2cn[nH]c2c1)c1ccc(S(=O)(=O)N2CCOCC2)cc1 is lower in inhibition: 4.69% for the first, 3.18% for the second.

First: CCCn1nnnc1NCc1ccc(CC)cc1
Second: CCOC(=O)C1=C(CSc2nnnn2C)N(C)C(=O)NC1c1ccccc1 (centres undefined)
The inhibition of the first is higher: 1.58% for the first, -1.87% for the second.

Going from CN(CCO)c1ccc(/C=N/Nc2nncc3ccccc23)cc1 to Clc1ccc(Nc2ccc3ccccc3n2)cc1, the inhibition falls from -2.83% to -3.42%.

First: COC(=O)[C@]1(Cc2ccccc2)NC=C(C(=O)c2ccccc2)[C@@H]1c1cccc(OC)c1
Second: O=C(CSc1nc2ccccc2n1Cc1ccccc1)NNC(=S)Nc1ccccc1
The inhibition of the first is higher: 2.58% for the first, 1.31% for the second.

First: O=C(CCN1C(=O)c2ccccc2C1=O)NCCCn1ccnc1
Second: O=C(NCCCn1ccnc1)/C(=C\c1ccccc1F)NC(=O)c1ccccc1
The inhibition of the first is higher: 1.79% for the first, -3.1% for the second.

Going from CCC[C@H]1C(=O)CC[C@@]23CCCN2C(=O)CCC[C@@H]13 to C=CCN1C(=O)[C@@H](CC(=O)N2CCN(C(=O)OCC)CC2)[C@]2(C(=O)OCC)CCCCC/C=C/12, the inhibition rises from 1.57% to 2.76%.

Compared with COCCN(C(=O)c1ccco1)c1nnc(-c2ccc(OC)cc2)s1, CCc1nc2c(OCC(N)=O)cccn2c1N(C)C(=O)c1ccc(OC)cc1 is lower in inhibition: 1.28% for the first, -1.98% for the second.

Going from O=C(CCl)NC1CCCCN(Cc2cccc(C(F)(F)F)c2)C1=O (centres undefined) to COc1ccccc1C(=O)NC1CCCCN(C(C)C)C1=O (centres undefined), the inhibition falls from 3.41% to 2.65%.

First: CC1Cn2c(nnc2-c2cccs2)S1 (centres undefined)
Second: COC(=O)N1Cc2ccnnc2CC1c1ccccc1Br (centres undefined)
The inhibition of the first is higher: 5.98% for the first, -1.59% for the second.

Going from O=C(Nc1ccc(N2CCOCC2)c(Cl)c1)c1ccc(S(=O)(=O)N2CCOCC2)cc1 to O=C(Nc1cccc(C(=O)NC2CC2)c1)c1ccc(F)c(S(=O)(=O)N2CCOCC2)c1, the inhibition falls from 1.99% to 1.48%.

Compared with O=C(CSc1nc2ccccc2nc1N1CCCCC1)N1CCN(S(=O)(=O)c2cccc([N+](=O)[O-])c2)CC1, O=C(C1CCN(S(=O)(=O)c2ccccc2)CC1)N1CCN(C2CCCCC2)CC1 is lower in inhibition: 0.86% for the first, -0.34% for the second.

Going from CC(=O)O[C@@]1(C(C)=O)CCC2[C@H]3C=C(C)C4=CC(=O)CC[C@@]4(C)C3CC[C@]21C (some centres undefined) to Cc1ccc(S(=O)(=O)NC(=O)N2CCCC(C)(C)C2)cc1, the inhibition rises from -2.39% to -1.8%.

First: Cc1ccccc1-c1ccc2c(c1)O[C@@H](CN(C)Cc1ccc(C(=O)O)cc1)[C@@H](C)CN([C@H](C)CO)S2(=O)=O
Second: Cc1ccc(-n2c(COc3ccccc3)nnc2SCC(=O)Nc2ccc3c(c2)OCCO3)cc1
The inhibition of the first is lower: -1.8% for the first, 1.77% for the second.

First: CCn1c(C(O)c2cc(OC)ccc2OC)nc2ccccc21 (centres undefined)
Second: COc1ccc(OC)c(C(O)c2nc3ccccc3n2C)c1 (centres undefined)
The inhibition of the first is lower: -3.51% for the first, 5.63% for the second.

Compared with CCOC(=O)c1cccc(NC(=O)CN(C)S(=O)(=O)c2ccc(-c3cocn3)s2)c1, CCOc1ccc(C(=O)CCC(=O)Nc2ccncc2)cc1 is higher in inhibition: -6.43% for the first, -2.2% for the second.

Compared with O=C(Nc1ccnn1C1CCN(C/C=C/c2ccc(F)cc2)CC1)C1CCCC1, O=C(NCc1ccc(F)cc1F)[C@@H]1CCCN1C(=O)[C@@H]1CCCN1C(=O)c1cccc(Cl)c1 is lower in inhibition: -2.06% for the first, -3.37% for the second.

First: O=C(N[C@H](C(=O)N1CCC[C@H]1C(=O)NCCc1ccccc1Cl)c1ccccc1)c1ccccc1
Second: CC(=O)NC(CC(=O)Nc1nc(-c2ccccc2)c(C(C)=O)s1)c1ccccc1 (centres undefined)
The inhibition of the first is higher: 4.7% for the first, 1.97% for the second.

Compared with CCOC(=O)[C@]12CCCCC/C=C\1N(Cc1ccc(OC)cc1)C(=O)[C@H]2CC(=O)NCc1ccc(C)o1, CCN1C(=O)[C@H]2[C@@H](c3ccccc3)N[C@]3(CCCN(Cc4ccc(C)cc4)C3=O)[C@H]2C1=O is lower in inhibition: 11.7% for the first, -1.43% for the second.

Compared with CN(C)S(=O)(=O)c1ccc(Cl)c(NC(=O)COC(=O)CC(NC(N)=O)c2ccc(Cl)cc2)c1 (centres undefined), CCOC(=O)c1cnc(SCC(=O)Nc2ccccc2C(=O)OC)nc1N is higher in inhibition: -6.61% for the first, -1.74% for the second.

Going from O=C(c1ncn2c1c(=O)[nH]c1ccccc12)N1CCc2ccccc2C1 to O=C(CN1CCCc2ccccc21)NCc1ccc(F)cc1, the inhibition falls from -1.56% to -5.39%.

Compared with N[C@@H](Cc1ccccc1)C(=O)N1CCC[C@@H]1C(=O)N1CCC2CCN(S(=O)(=O)c3ccccc3)CC21 (some centres undefined), COC(=O)[C@H](C(C)C)N(CCCc1cn(Cc2ccccc2)nn1)S(=O)(=O)c1ccc(F)cc1Br is lower in inhibition: 3.14% for the first, 1.25% for the second.

Going from Cc1nc(N)[nH]c(=O)c1Oc1cccc(C(F)(F)F)c1 to COc1ccc(CSc2nnc(-c3cccc(C)c3)n2C)cc1, the inhibition rises from -1.54% to 8.96%.

Compared with O=C(NC1CCC1)c1ccc(C#Cc2cccc(F)c2)c[n+]1[O-], COc1ccc(N2C(=O)CC(Nc3ccc(F)cc3)C2=O)c([N+](=O)[O-])c1 (centres undefined) is higher in inhibition: -4.9% for the first, 2% for the second.

First: C#CCN([C@H](C(=O)OC)C(C)CC)S(=O)(=O)c1ccccc1Br (some centres undefined)
Second: COP(=O)(O)CNC(=O)OCc1ccccc1
The inhibition of the first is higher: 1.85% for the first, -3.79% for the second.

First: CC(=O)NC1C(Oc2ccc(C=O)cc2)OC(COC(C)=O)C(OC(C)=O)C1OC(C)=O (centres undefined)
Second: CCOc1ccc(C(=O)CCC(=O)NC2=NCCS2)cc1
The inhibition of the first is lower: -2.72% for the first, 0.3% for the second.

First: C=CCNC(=S)NNC(=O)COc1c(Cl)cc(Cl)cc1Cl
Second: CCOc1ccc(-c2nc(C)sc2CC(=O)O)cc1
The inhibition of the first is lower: 1.94% for the first, 4.47% for the second.

Going from COc1cc(CN2CC(C)CC(C)C2)cc([N+](=O)[O-])c1O (centres undefined) to CCCCSc1[nH]c(=O)c(C(=O)OCC)cc1C#N, the inhibition rises from -0.22% to 5.58%.

Going from N#CCOc1ccc(C2=NO[C@@H]3[C@@H]4C[C@@H]([C@H]5C(=O)N(c6ccc7c(c6)OCO7)C(=O)[C@@H]45)[C@H]23)cc1 to Cc1ccc(-n2c(SCC(=O)Nc3cccc4ccccc34)nnc2-c2ccco2)cc1, the inhibition rises from -0.79% to 1.53%.

Going from COCCCNc1nc2c(-c3cccc(C)c3)nnn2c2ccc(Cl)cc12 to Cc1ccc(Cc2c(-c3ccc(Cl)cc3)nc3c4ccccc4ccn23)cc1, the inhibition falls from 1.2% to -0.73%.

Going from C=CCOC/C=C/C#CCN(CC=C)Cc1ccc(OC)cc1OC to CCN(CC)C(=O)c1nc[nH]c1C(=O)N(C)Cc1ccccc1, the inhibition rises from -0.66% to 0.76%.

Compared with O=C(CCSc1ccccc1)NCCSc1ccccn1, Cc1ccc(Cc2c(-c3ccc(C)cc3)nc3c4ccccc4ccn23)cc1 is lower in inhibition: -0.03% for the first, -3.94% for the second.

In the case of O=C(O)c1ccc(/C=C2\SC(=S)N(NC(=O)c3ccc(Br)cc3)C2=O)cc1, the inhibition is reported as 30.2% (active).
With FC(F)(F)c1nc2ccccc2nc1N/N=C/c1ccc(Cl)cc1 the inhibition was 66.9% (active).
O=C(CN1C(=O)S/C(=C\c2ccccc2F)C1=O)NCCCn1ccnc1 was tested, and the inhibition was 29.4% (active).
With O=C(Nc1ccc(S(=O)(=O)N2CCOCC2)cc1)c1ccc2ncsc2c1 the inhibition was 22.4% (active).
In the case of COc1ccc(-c2cc3c(c4c2ccn4C)C2CCC3C2)cn1 (centres undefined), the inhibition is reported as 32.2% (active).
With CCCn1c(C(O)c2cc(OC)ccc2OC)nc2ccccc21 (centres undefined) the inhibition was 23.1% (active).
With CN(C)C(=O)N=NC(=O)N(C)C the inhibition was 27.4% (active).
For N#CC1=C(N)Oc2c(sc3ccccc23)C1c1ccco1 (centres undefined), the inhibition was 26.8% (active).
With O=C(Nc1ccccc1Cl)/C(Cl)=C(\Cl)S(=O)c1ccccc1 (centres undefined) the inhibition was 80.3% (active).
In the case of O=c1[nH]c2ccccc2n2c(-c3ccccc3)nnc12, the inhibition is reported as 85.2% (active).
CCN1CCN(C(=O)N[C@@H](C(=O)N[C@@H]2C(=O)N3C(C(=O)O)=C(CSc4nnnn4C)CS[C@H]23)c2ccc(O)cc2)C(=O)C1=O was tested, and the inhibition was 28.5% (active).
With CCOc1ccc(C(=O)CCN2CCOCC2)cc1 the inhibition was 21.4% (active).
For COc1cc(/C=C2/C(=O)NN(c3ccc(F)cc3)C2=O)cc([N+](=O)[O-])c1O, the inhibition was 22.9% (active).
With C/C(=N/Nc1nc(-c2ccccc2)c(CC(=O)O)s1)c1ccccc1 the inhibition was 23.7% (active).
CCOC(=O)C(Sc1ncc(C#N)c(N)n1)C(C)C (centres undefined) was tested, and the inhibition was 33.5% (active).
c1ccc(Cc2c(-c3ccco3)nc3c4ccccc4ccn23)cc1 was tested, and the inhibition was 26.2% (active).
With CCN(CC)C(=O)c1sc2nc(-c3ccccc3)ccc2c1N the inhibition was 23.1% (active).
